Assay results published in PubChem BioAssay (NCI).
This is part of a sample that, as a whole, favours compounds with a hit. Of some 83,000 tested, about 20% had one in any assay.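 Each cell line was grown in a 96-well plate and treated with one concentration of compound for 48 hours. Values below 10 were considered active.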 Calls of active or inactive are those of the source.

Test system: PC-3 prostate
Experiment: NCI-60 one-dose screen, 48 h (100 = growth as untreated, 0 = no growth, -100 = all killed)
Settings: 10 µM unless noted
Protocol: Growth inhibition of the PC-3 human tumor cell line is measured as a screen for anti-cancer activity. Cells are grown in 96 well plates and exposed to the test compound for 48 hours. Compounds are tested at a single concentration, which is 10^-5 M for most compounds. The reported endpoint is percent growth (GI% or GIPRCNT), where numbers from 0 - 100% represent growth inhibition, and numbers from -100% - 0 represent cell death. For example, a value of 40 represents 60% growth inhibition. A value of 0 means no net growth occurred over the course of the experiment. A value of -40 indicates 40% of cells at the beginning of the experiment died by the end of the experiment. A value of -100 means all cells are dead at the end of the experiment.
NCI-60 Human Tumor Cell Lines Screen was performed using the standard one-dose NCI protocol, which is described in more detail at https://dtp.cancer.gov/discovery_development/nci-60/default.htm.
Compounds with GIPRCNT values below 10 were considered active. Activity score was based on GIPRCNT using the following formula: […]
Score is 0 for GIPRCNT values of 100 or above, 50 for GIPRCNT values of 0, and 100 for GIPRCNT values of -100.

Row | Structure (SMILES) | growth
1 | CCCCCCCOc1c(OC)cc(C2CC(=O)Nc3c2c(C)nn3-c2nc3ccccc3[nH]2)cc1OC (stereo not given) | 12% (inactive)
2 | O=S(=O)(NCCCNc1cc(-c2c(-c3cccc(O)c3)nc3sccn23)ccn1)c1cccc(Cl)c1 | 24.6% (inactive)
3 | CC(C)CCC[C@@H](C)[C@H]1CC[C@H]2[C@@H](Nc3ccc(O)cc3)CCC[C@]12C | 33.5% (inactive)
4 | O=C(N/N=C/C=C/c1ccc([N+](=O)[O-])o1)c1cc2ccccc2cc1O | 4.52% (active)
5 | O=C(c1ccccc1)c1c(/C=C/c2ccccc2)nc2ccccc2c1/C=C/c1ccc(Br)cc1 | 90.2% (inactive)
6 | C=C(C)[C@@H]1CC[C@]2(C(=O)NC3CCCCC3)CC[C@]3(C)[C@H](CC[C@@H]4[C@@]5(C)CCCNC(C)(C)[C@@H]5CC[C@]43C)[C@@H]12 | 49.7% (inactive)
7 | c1coc(-c2c3ccc(=[N+]4CCCCC4)cc-3oc3cc(N4CCCCC4)ccc23)c1 | -73.8% (active)
8 | CC(C)C(NC(=O)C1(NC(=O)OCc2ccccc2)CCCC1)C(=O)O (stereo not given) | 102% (inactive)
9 | c1c[nH]c(CNC2CCCCC2)c1 | 81.6% (inactive)
10 | COC(=O)[C@]12CC[C@@H](C)[C@H](C)[C@@H]1C1=CC[C@@H]3[C@@]4(C)C(C=O)=C[C@@](C)(COC(=O)c5ccco5)[C@@H]4C(=O)C[C@@]3(C)[C@]1(C)CC2 | 11.1% (inactive)
11 | Cc1ccc(Cl)c(NS(=O)(=O)c2ccc(-c3cnc(C4CC4)o3)cc2)c1 | 31.1% (inactive)
12 | COC(=O)/C=C1\S/C(=N\NS(=O)(=O)c2ccc(C)cc2)N(c2ccccc2)C1=O | 96.4% (inactive)
13 | COc1ccc(-c2[nH]c(=S)n(C(CC3(C)NCC(=O)N3n3c(-c4ccccc4)cc(C)nc3=S)c3ccc(OC)cc3)c(=O)c2Br)cc1 (stereo not given) | 66% (inactive)
14 | O=[N+]([O-])c1ccc(-c2cc(-c3ccc(Nc4nc(Nc5ccc(Cl)cc5)nc(Nc5ccc(Cl)cc5)n4)cc3)no2)cc1 | 74.1% (inactive)
15 | CCOC(CN=Cc1cc(C)c2[nH]c3ccccc3c2c1C)OCC | 101% (inactive)
16 | COc1cc(C(=O)c2cc(C)c3[nH]c4ccc(Cl)cc4c3c2C)cc(OC)c1OC | 27.3% (inactive)
17 | COC(=O)c1ccc(C2Nc3ccc(S(=O)(=O)Nc4ccc(C)c(C)c4)cc3C3OCCC23)cc1 (stereo not given) | 82.4% (inactive)
18 | CCc1ccccc1NC(=O)/C(C#N)=C/c1ccc(OC)cc1 | 81.1% (inactive)
19 | N#C/C(=C\c1ccc(-c2ccccc2F)o1)c1nc(-c2ccco2)cs1 | 78.4% (inactive)
20 | Cc1nn(-c2ccccc2)c2nc3c(c(-c4ccc(Cl)cc4)c12)CNC1(CCSCC1)N3 | 87% (inactive)

Row | Structure (SMILES) | growth
21 | O=C(NC(Cc1nnc2n(Cc3ccccc3)c(=O)c3c4c(sc3n12)CCCC4)c1ccc(Cl)cc1)c1ccccc1 (stereo not given) | 97.8% (inactive)
22 | COc1cccc(-c2nn(-c3ccccc3)cc2-c2ccnc(NCCCNC(=O)Nc3ccc(Cl)c(Cl)c3)c2)c1 | 6.51% (active)
23 | CC/C=C1/C(=O)C=C[C@@H]1C/C=C\CCCC(=O)O | 80.5% (inactive)
24 | CN(Cc1cnc2nc(N)nc(N)c2n1)c1ccc(C(=O)N[C@@H](CCc2nn[nH]n2)c2nn[nH]n2)cc1 | 32.6% (inactive)
25 | COc1ccc(-c2nc3ccc4[nH]ncc4c3c3c2CCCC3)cc1B(O)O | 57.6% (inactive)
26 | c1ccc(-c2nc([P+](c3ccccc3)(c3ccccc3)c3ccccc3)c(N3CCOCC3)o2)cc1 | 6.1% (active)
27 | NS(=O)(=O)c1ccc(-n2nc(C(=O)N/N=C\c3ccc(F)cc3)cc2-c2ccc(Cl)cc2)cc1 | 81.9% (inactive)
28 | O=C1C=C[C@]2(C[C@@H](c3cccc(C(F)(F)F)c3)O[C@@H](c3cccc(C(F)(F)F)c3)O2)O1 | 7.18% (active)
29 | COc1cccc(-c2nc3sccn3c2-c2ccnc(NCCNS(=O)(=O)c3cccc(F)c3)c2)c1 | 14.1% (inactive)
30 | COc1ccc2c(c1)C(=O)/C(=C/c1cccc(OCC(=O)Nc3nc(C)c(C)s3)c1)O2 | -85.4% (active)
31 | COc1ccc(-c2ccc3c(c2)sc2nc(-c4ccc(F)cc4)cn23)cc1 | 81.7% (inactive)
32 | O=C(/C=C/c1cccc(O)c1)c1cccc(-n2cc(-c3ccc4ccccc4c3)[nH]c2=O)c1 | 5.01% (active)
33 | COc1cccc(/C=C/C(=O)c2c(C)nc3ccccc3c2/C=C/c2ccc(C)cc2)c1OC | 43.4% (inactive)
34 | CC1(C)OC2C(CO[Si](C)(C)C(C)(C)C)OC(n3c(I)c(C#C[Si](C)(C)C)c(=O)[nH]c3=O)C2O1 (stereo not given) | 91.4% (inactive)
35 | COc1cc2c(cc1-c1c(C)noc1C)ncc1nc(C3CCCCC3)n(C3CCC(OC(F)F)CC3)c12 (stereo not given) | 16.8% (inactive)
36 | CC(C)(C)n1cc(-c2ccnc(NCCCNS(=O)(=O)c3ccccc3)c2)c(-c2ccccc2)n1 | 35.6% (inactive)
37 | O=c1[nH]ccc2nc(N3CCC(O)CC3)nc(Nc3ccc(N4CCOCC4)cc3)c12 | 89.8% (inactive)
38 | Cc1cc(Cl)ccc1Nc1nc(C(F)(F)F)ccc1C(=O)N/N=C/c1ccc(N(C)C)cc1 | 30.3% (inactive)
39 | Cc1ccc(N2CCN(C(=S)c3cccs3)CC2)cc1 | 92.9% (inactive)
40 | COc1ccc2occ(C3=C(c4c[nH]c5ccccc45)C(=O)N(O)C3=O)c2c1 | 81.3% (inactive)
